The supplement of paper PMC6555819

What was measured:
Assay in all cases: PBM binding z-score (relative to random genomic background probes); higher = stronger binding; sequences stand for … in GC…GCGATTGACAGCGTAGAATGAAGG
[1] = test system: RARb homodimer (NR concentration 270 nM)
Summary of the method: (§1)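 For binding z-scores, the reference was random background probes on custom Agilent 4×180K protein-binding microarrays. These arrays were incubated 1 h with ligand-free nuclear receptor dimers in PBS pH 7.4, 2% milk, 0.02% Triton X-100, 1 mM DTT, 0.2 mg/mL BSA and 0.4 mg/ml salmon testes DNA. Fluorescence was scanned after antibody detection of each partner (one per run) and regression-normalized.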

[2] = test system: RARg:RXRa (NR concentration 270 nM, RXRa partner concentration 90 nM)
Summary of the method: as §1

[3] = test system: RARg homodimer (NR concentration 270 nM)
Summary of the method: as §1

[4] = test system: RXRa DBDmut IVT, anti-RXR (DBD mutation: RXRa K156A/R161A, NR concentration 90 nM)
Summary of the method: as §1

[5] = test system: RXRa homodimer (NR concentration 180 nM)
Summary of the method: as §1

[6] = test system: THRa:RXRa (NR concentration 90 nM, RXRa partner concentration 90 nM)
Summary of the method: as §1

[7] = test system: THRa homodimer (NR concentration 90 nM)
Summary of the method: as §1

[8] = test system: VDR homodimer (NR concentration 270 nM)
Summary of the method: as §1

CCTACTGGGCCATGAGGTCATTGATATCAACGTT
PBM binding z-score [1]: 3.32
PBM binding z-score [2]: 3.54
PBM binding z-score [3]: 2.78
PBM binding z-score [4]: 1.42
PBM binding z-score [5]: 3.58
PBM binding z-score [6]: 3.97
PBM binding z-score [7]: 4.36
PBM binding z-score [8]: 4.75

TCATATAGGTAAAAGGTTAAAGTCGGTGTGGTAA
PBM binding z-score [1]: 2.41
PBM binding z-score [2]: 3.05
PBM binding z-score [3]: 1.54
PBM binding z-score [4]: 2.12
PBM binding z-score [5]: 4.88
PBM binding z-score [6]: 2.27
PBM binding z-score [7]: 0.509
PBM binding z-score [8]: 0.746

CTCGAAAGGTCGGTTGACGTGAGTATACGGATAA
PBM binding z-score [1]: 1.53
PBM binding z-score [2]: 2.54
PBM binding z-score [3]: 2.8
PBM binding z-score [4]: 1.06
PBM binding z-score [5]: 2.29
PBM binding z-score [6]: 1.21
PBM binding z-score [7]: -0.605
PBM binding z-score [8]: 0.501

GCTCGAAGGACAAGGTCAGAGCTTTGTCCGTAGA
PBM binding z-score [1]: 3.06
PBM binding z-score [2]: 3.15
PBM binding z-score [3]: 3.49
PBM binding z-score [4]: 0.0106
PBM binding z-score [5]: 2.51
PBM binding z-score [6]: 2.65
PBM binding z-score [7]: 0.93
PBM binding z-score [8]: 0.387

CAAACTAGGTCTCCGGAAGGTCAAAGTCCGCATG
PBM binding z-score [1]: 4.17
PBM binding z-score [2]: 4.36
PBM binding z-score [3]: 3.46
PBM binding z-score [4]: 0.358
PBM binding z-score [5]: 3.68
PBM binding z-score [6]: 2.88
PBM binding z-score [7]: 1.4
PBM binding z-score [8]: 1.84

ATTGAAAGGTCGAAGGTGAGTATACCCACCCGAA
PBM binding z-score [1]: 2.54
PBM binding z-score [2]: 4.17
PBM binding z-score [3]: 3.76
PBM binding z-score [4]: 1.26
PBM binding z-score [5]: 5.43
PBM binding z-score [6]: 2.22
PBM binding z-score [7]: 0.13
PBM binding z-score [8]: 0.982

ACAACGAGGGCAATGAGTTGATAGCACGGGTGGC
PBM binding z-score [1]: 1.02
PBM binding z-score [2]: 1.31
PBM binding z-score [3]: 1.71
PBM binding z-score [4]: 2.02
PBM binding z-score [5]: 0.837
PBM binding z-score [6]: 0.856
PBM binding z-score [7]: -0.343
PBM binding z-score [8]: 2.98

TTACCAAGATGAAAGGTCGTTGATGCACGCCTTG
PBM binding z-score [1]: 1.55
PBM binding z-score [2]: 1.58
PBM binding z-score [3]: 0.973
PBM binding z-score [4]: 0.753
PBM binding z-score [5]: 2.49
PBM binding z-score [6]: 1.27
PBM binding z-score [7]: -0.262
PBM binding z-score [8]: 1.53

CCTAGCAGGCCAATCTGGGTCACTCCAGGCTTGA
PBM binding z-score [1]: 2.01
PBM binding z-score [2]: 0.98
PBM binding z-score [3]: 1.01
PBM binding z-score [4]: -0.206
PBM binding z-score [5]: 0.548
PBM binding z-score [6]: 3.49
PBM binding z-score [7]: 0.312
PBM binding z-score [8]: -0.0635

CCTCGGAGGGCAGAAGGTCAGAGCTGTCCGCTTT
PBM binding z-score [1]: 3.76
PBM binding z-score [2]: 4.71
PBM binding z-score [3]: 4.01
PBM binding z-score [4]: -0.118
PBM binding z-score [5]: 2.82
PBM binding z-score [6]: 1.47
PBM binding z-score [7]: -0.593
PBM binding z-score [8]: -0.355

GCAGACAGGTGAAACGCAGGTAACTCCGGGTGGC
PBM binding z-score [1]: 0.0338
PBM binding z-score [2]: 0.702
PBM binding z-score [3]: -0.185
PBM binding z-score [4]: -0.71
PBM binding z-score [5]: 0.572
PBM binding z-score [6]: 1.32
PBM binding z-score [7]: -0.603
PBM binding z-score [8]: -0.791

ATACCAAGGTGATCGTCAGGTCGTTGATACTAAC
PBM binding z-score [1]: 1.14
PBM binding z-score [2]: 1.4
PBM binding z-score [3]: 0.502
PBM binding z-score [4]: -0.0242
PBM binding z-score [5]: 0.916
PBM binding z-score [6]: 2.98
PBM binding z-score [7]: 1.76
PBM binding z-score [8]: 1.12

ATCGAAAGTTCGAGGTGAGTATAGAGAAAGGGAA
PBM binding z-score [1]: 1.28
PBM binding z-score [2]: 1.69
PBM binding z-score [3]: 2.19
PBM binding z-score [4]: 1.85
PBM binding z-score [5]: 1.41
PBM binding z-score [6]: 1.7
PBM binding z-score [7]: 0.158
PBM binding z-score [8]: 1.09

TCGAGTATGTTAGGGGCATTCAGAATGGCGTCGA
PBM binding z-score [1]: 0.285
PBM binding z-score [2]: -0.134
PBM binding z-score [3]: -0.085
PBM binding z-score [4]: 1.26
PBM binding z-score [5]: 0.27
PBM binding z-score [6]: 0.709
PBM binding z-score [7]: -0.0845
PBM binding z-score [8]: 1.66

CCAGACAGGTGAGAAGGTAACTCGGCCTCGATTA
PBM binding z-score [1]: 0.583
PBM binding z-score [2]: 0.465
PBM binding z-score [3]: 0.269
PBM binding z-score [4]: 0.0522
PBM binding z-score [5]: 0.351
PBM binding z-score [6]: 0.364
PBM binding z-score [7]: 0.256
PBM binding z-score [8]: -0.0946

TCGAGTAGGTTAGGGGCAATCAGAATGGCGTCGA
PBM binding z-score [1]: 0.79
PBM binding z-score [2]: 0.398
PBM binding z-score [3]: 0.315
PBM binding z-score [4]: 0.12
PBM binding z-score [5]: 0.782
PBM binding z-score [6]: 0.826
PBM binding z-score [7]: 0.262
PBM binding z-score [8]: 0.267

CCGACTGGGGCAAGGTTACTATAACGCACAGCCA
PBM binding z-score [1]: 1.04
PBM binding z-score [2]: 0.944
PBM binding z-score [3]: 1.12
PBM binding z-score [4]: -0.108
PBM binding z-score [5]: 0.985
PBM binding z-score [6]: 0.939
PBM binding z-score [7]: 0.2
PBM binding z-score [8]: 0.00113

ACTAGTTGGTCAGCTGAGGTCACGCACAATTCGG
PBM binding z-score [1]: 4.79
PBM binding z-score [2]: 4.85
PBM binding z-score [3]: 4.8
PBM binding z-score [4]: 1.32
PBM binding z-score [5]: 4.79
PBM binding z-score [6]: 5.26
PBM binding z-score [7]: 5.78
PBM binding z-score [8]: 3.51

TCGACTAGGTTAGTCGGGGCATTCAGCCAACATA
PBM binding z-score [1]: 0.379
PBM binding z-score [2]: -0.0311
PBM binding z-score [3]: -0.0411
PBM binding z-score [4]: 0.284
PBM binding z-score [5]: -0.049
PBM binding z-score [6]: 1.1
PBM binding z-score [7]: -0.279
PBM binding z-score [8]: 0.492

CGTCCAAGGTCAAGGTCAGTAAAAGAGACTCGAA
PBM binding z-score [1]: 4.79
PBM binding z-score [2]: 6.66
PBM binding z-score [3]: 7.87
PBM binding z-score [4]: 3.57
PBM binding z-score [5]: 6.53
PBM binding z-score [6]: 4
PBM binding z-score [7]: 3.52
PBM binding z-score [8]: 3.34

AGCATGAGGTTATTAAGATCAGGGAATTGCGGTC
PBM binding z-score [1]: 0.785
PBM binding z-score [2]: 1.38
PBM binding z-score [3]: 1.03
PBM binding z-score [4]: 1.99
PBM binding z-score [5]: 1.77
PBM binding z-score [6]: 2.19
PBM binding z-score [7]: 0.867
PBM binding z-score [8]: 1.59

TCGAGTAGGTTACCAATCGGGCATTCAGCTTTCT
PBM binding z-score [1]: 0.187
PBM binding z-score [2]: 1.32
PBM binding z-score [3]: 0.199
PBM binding z-score [4]: -0.0305
PBM binding z-score [5]: 0.304
PBM binding z-score [6]: -0.223
PBM binding z-score [7]: -1.47
PBM binding z-score [8]: -1.01

AGTCAGAGTTCAGGACGAGGTAACGTAAAGCACG
PBM binding z-score [1]: 2.72
PBM binding z-score [2]: 4.62
PBM binding z-score [3]: 4.28
PBM binding z-score [4]: 3.5
PBM binding z-score [5]: 3.59
PBM binding z-score [6]: 3.79
PBM binding z-score [7]: 1.53
PBM binding z-score [8]: 3.75

TCTTGTAGATCAAGCAGGTTAAGAGAGCCTGAGT
PBM binding z-score [1]: 0.0574
PBM binding z-score [2]: -0.24
PBM binding z-score [3]: -0.296
PBM binding z-score [4]: 0.088
PBM binding z-score [5]: 0.168
PBM binding z-score [6]: 0.276
PBM binding z-score [7]: -0.531
PBM binding z-score [8]: -0.291

ACAGACAGGTAATGAAGGTAACTCAGGCTATCAT
PBM binding z-score [1]: 0.185
PBM binding z-score [2]: 0.351
PBM binding z-score [3]: 0.385
PBM binding z-score [4]: -0.156
PBM binding z-score [5]: 0.59
PBM binding z-score [6]: 1.14
PBM binding z-score [7]: 0.263
PBM binding z-score [8]: -0.0776

CGTCCAAGGTCATAGGAGGTGAGTGAAGACAGAT
PBM binding z-score [1]: 4.33
PBM binding z-score [2]: 5.74
PBM binding z-score [3]: 5.64
PBM binding z-score [4]: 3.53
PBM binding z-score [5]: 5.36
PBM binding z-score [6]: 5.3
PBM binding z-score [7]: 2.93
PBM binding z-score [8]: 2.82

TCATATAGGTAAAAGTTGAAAGTCGGTGTGGTAA
PBM binding z-score [1]: 0.645
PBM binding z-score [2]: 0.703
PBM binding z-score [3]: 0.395
PBM binding z-score [4]: 1.69
PBM binding z-score [5]: 1.83
PBM binding z-score [6]: 0.586
PBM binding z-score [7]: -0.0355
PBM binding z-score [8]: 0.425

ATCACTAGGTAACAAGTTCAGTGAAAGAGAGGAC
PBM binding z-score [1]: 1.82
PBM binding z-score [2]: 1.45
PBM binding z-score [3]: 1.49
PBM binding z-score [4]: 1.12
PBM binding z-score [5]: 0.815
PBM binding z-score [6]: 1.54
PBM binding z-score [7]: 0.852
PBM binding z-score [8]: 2.7
